Results reported in PubChem BioAssay (Tox21).
Results filed as inconclusive are left out. Active and inactive are the calls of the source. Unless noted, calls follow the shape of the full dose curve.

Key:
[1] = target: Gonadotropin-releasing hormone receptor (Homo sapiens) (UniProt P30968); assay: Human gonadotropin-releasing hormone receptor (GnRHR) small molecule agonists, calcium flux assay in GnRHR-HEK293 cells (AID 1920063); also: nearly all actives have a fitted effect of over 35% in size
Chain of Gonadotropin-releasing hormone receptor (Homo sapiens) (P30968 whole entry, looked up): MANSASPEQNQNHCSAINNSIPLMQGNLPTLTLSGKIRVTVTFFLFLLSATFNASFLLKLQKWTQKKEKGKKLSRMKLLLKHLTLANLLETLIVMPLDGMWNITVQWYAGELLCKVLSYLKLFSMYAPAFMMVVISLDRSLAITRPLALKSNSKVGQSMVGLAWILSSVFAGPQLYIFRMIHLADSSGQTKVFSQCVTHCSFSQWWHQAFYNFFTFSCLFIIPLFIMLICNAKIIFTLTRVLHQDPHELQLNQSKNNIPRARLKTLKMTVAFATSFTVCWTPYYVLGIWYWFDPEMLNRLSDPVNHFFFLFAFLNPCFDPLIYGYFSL
Method in brief: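 GnRHR-HEK293, 1500 cells/well, 18 h 37 C/5% CO2; Ca dye 1 h 37 C; cpd pinned (DMSO), agonist mode; kinetic FL 480/540, 3 min, 1 s reads; 15 conc, n=3.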

[2] = target: KiSS-1 receptor (Homo sapiens) (UniProt Q969F8); assay: Human kisspeptin (KISS1R) small molecule agonists, calcium flux assay in KISS1R-HEK293 cells (AID 1920064; active = well fitted activation curve with a large enough effect in the repeat runs)
Chain of KiSS-1 receptor (Homo sapiens) (Q969F8 whole entry, looked up): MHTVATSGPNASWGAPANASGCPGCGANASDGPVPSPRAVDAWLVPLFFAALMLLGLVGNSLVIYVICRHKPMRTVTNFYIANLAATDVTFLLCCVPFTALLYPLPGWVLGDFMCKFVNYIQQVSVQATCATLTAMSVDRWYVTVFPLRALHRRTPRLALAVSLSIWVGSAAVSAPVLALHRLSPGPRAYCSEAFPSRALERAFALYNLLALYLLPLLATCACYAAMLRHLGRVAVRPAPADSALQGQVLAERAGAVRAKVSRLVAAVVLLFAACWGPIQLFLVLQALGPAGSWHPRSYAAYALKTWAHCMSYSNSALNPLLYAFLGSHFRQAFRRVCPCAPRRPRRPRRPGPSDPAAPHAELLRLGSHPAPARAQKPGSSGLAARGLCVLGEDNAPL
Method in brief: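 Stable human KISS1R HEK293 line; 18 h plating, 37 C/5% CO2; calcium dye 1 h 37 C; compound pin transfer; kinetic fluorescence Ex/Em 480/540, 3 min.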

[3] = G protein-coupled receptor (GPCR) small molecule agonists, calcium flux assay: HEK293 wild type cell line counter screen (AID 1920065)
Method in brief: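 Kinetic fluorescence at Ex/Em 480/540, recorded every second over 3 min, served as the read-out after compound addition. Each compound was tested at 15 concentrations in triplicate on cells pre-loaded with calcium dye for 1 h.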

[4] = p53 small molecule agonists, cell-based qHTS assay with human liver microsomes (AID 1963577);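 also: p53 response element beta-lactamase reporter cells with liver microsomes plus NADPH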
Method in brief: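 16 h, 37 C exposure of p53RE-bla cells to compounds with human liver microsomes and NADPH (0.5 mg/mL final each); detection via LiveBLAzer mixture, 2 h dark at room temperature.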

[5] = p53 small molecule agonists, cell-based qHTS assay with rat liver microsomes (AID 1963578)
Method in brief: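 With rat liver microsomes and NADPH present (0.5 mg/mL final each), p53RE-bla cells are treated with compound for 16 h at 37 C. LiveBLAzer detection mixture is then applied for 2 h at room temperature in the dark.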

[6] = p53 small molecule agonists, cell-based qHTS assay with human liver microsomes: qHTS cell viability counter screen (AID 1963579); also: nearly all actives have a fitted effect of over 45% in size
Method in brief: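 In this multiplexed counter screen, the reporter plates were subsequently treated with CellTiter-Glo so that cell viability, reflected by luminescence, could be recorded for p53RE-bla cells dosed 16 h with compounds under microsomal activation (HLM and NADPH).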

[7] = p53 small molecule agonists, cell-based qHTS assay with rat liver microsomes: qHTS cell viability counter screen (AID 1963580); also: nearly all actives have a fitted effect of over 45% in size
Method in brief: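 HCT-116 p53RE-bla, 4,000 cells/well, 5 h pre-incubation; cpd + rat liver microsomes 0.5 mg/mL + NADPH 0.5 mg/mL (final); 16 h, 37 C; CellTiter-Glo, 30 min RT; luminescence.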

[8] = p53 small molecule agonists, cell-based qHTS assay: qHTS cell viability counter screen (AID 1963581); also: nearly all actives have a fitted effect of over 45% in size
Method in brief: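 HCT-116 p53RE-bla cells, 4,000/well, plated 5 h before compound pin transfer; 16 h at 37 C; bla substrate 2 h RT; then CellTiter-Glo, 30 min RT, luminescence.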

[9] = p53 small molecule agonists, cell-based qHTS assay (AID 1963582; active = well fitted activation curve with a large enough effect in the signal ratio in the repeat runs, not every such curve was filed as active; the % refers to the signal ratio)
Method in brief: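 Reporter line: p53RE-bla. Pre-incubation 5 h, 37 C, 5% CO2; compound (DMSO, pin tool) 16 h, 37 C; B/G FRET substrate 2 h RT; fluorescence intensity read.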

[10] = target: 5-hydroxytryptamine receptor 2A (Homo sapiens) (UniProt P28223); assay: 5-hydroxytryptamine receptor 2A (HTR2A) small molecule antagonists, cell-based qHTS assay (AID 1963586); also: nearly all actives have a fitted effect of over 45% in size
Chain of 5-hydroxytryptamine receptor 2A (Homo sapiens) (P28223 whole entry, looked up): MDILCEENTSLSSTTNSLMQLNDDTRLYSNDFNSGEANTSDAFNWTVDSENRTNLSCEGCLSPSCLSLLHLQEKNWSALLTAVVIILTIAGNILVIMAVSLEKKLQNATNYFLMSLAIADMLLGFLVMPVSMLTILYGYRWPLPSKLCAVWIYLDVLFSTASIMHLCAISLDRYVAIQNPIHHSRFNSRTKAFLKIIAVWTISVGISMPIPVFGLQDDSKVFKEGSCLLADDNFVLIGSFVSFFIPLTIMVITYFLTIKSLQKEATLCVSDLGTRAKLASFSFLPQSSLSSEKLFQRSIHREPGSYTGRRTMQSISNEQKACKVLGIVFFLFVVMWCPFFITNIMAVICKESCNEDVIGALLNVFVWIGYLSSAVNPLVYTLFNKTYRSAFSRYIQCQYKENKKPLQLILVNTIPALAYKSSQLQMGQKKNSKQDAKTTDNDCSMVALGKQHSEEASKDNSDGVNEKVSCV
Method in brief: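 Antagonist-mode intracellular calcium assay: DOI (4 nM) added after 5 min compound pre-incubation at room temperature to dye-loaded HTR2A-CHO cells. Fluorescence followed for 3 min, sampled every second.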

[11] = target: 5-hydroxytryptamine receptor 2A (Homo sapiens) (UniProt P28223); assay: 5-hydroxytryptamine receptor 2A (HTR2A) small molecule agonists, cell-based qHTS assay (AID 1963587); also: nearly all actives have a fitted effect of over 30% in size
Method in brief: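 Kinetic calcium-flux fluorescence (2 min, 1 sec intervals) after compound addition in agonist mode. HTR2A-CHO cells were cultured 18 h, then dye-loaded 1 h at 37 C.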

[12] = target: Muscarinic acetylcholine receptor M1 (Homo sapiens) (UniProt P11229); assay: Cholinergic receptor muscarinic 1 (CHRM1) small molecule agonists, cell-based qHTS assay (AID 1963589); also: nearly all actives have a fitted effect of over 35% in size
Chain of Muscarinic acetylcholine receptor M1 (Homo sapiens) (P11229 whole entry, looked up): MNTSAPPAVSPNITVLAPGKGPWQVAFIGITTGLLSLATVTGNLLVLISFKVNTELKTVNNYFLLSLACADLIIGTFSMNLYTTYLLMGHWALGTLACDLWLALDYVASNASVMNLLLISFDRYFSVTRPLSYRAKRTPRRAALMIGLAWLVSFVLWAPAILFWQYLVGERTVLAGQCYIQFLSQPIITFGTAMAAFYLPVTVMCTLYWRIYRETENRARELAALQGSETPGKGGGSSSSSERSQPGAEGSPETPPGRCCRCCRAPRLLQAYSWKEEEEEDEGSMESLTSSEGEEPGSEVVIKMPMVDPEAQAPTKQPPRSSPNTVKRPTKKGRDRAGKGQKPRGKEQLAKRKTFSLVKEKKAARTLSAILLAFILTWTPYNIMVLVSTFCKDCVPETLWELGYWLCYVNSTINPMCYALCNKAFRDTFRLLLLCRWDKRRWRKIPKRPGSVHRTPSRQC
Method in brief: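 Human M1 in stable CHO line; 18 h plating, 1 h dye load 37 C; cpd added (agonist mode); Ca2+ fluorescence kinetic read, 1 s intervals; 15 conc, 3 runs.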

[13] = cAMP Responsive Elements (CRE) small molecule agonists, cell-based qHTS assay (AID 1963590)
Method in brief: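 HEK 293T CRE-bla, 2,000 cells/well, 18 h preincubation 37 C/5% CO2; cpds (DMSO) pinned, 3 h; LiveBLAzer B/G FRET substrate, 2 h RT.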

[14] = cAMP Responsive Elements (CRE) small molecule antagonists, cell-based qHTS assay (AID 1963591; active = well fitted inhibition curve with a large enough effect in the signal ratio in the repeat runs, not every such curve was filed as active; the % refers to the signal ratio)
Method in brief: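 Beta-lactamase reporter read by FRET substrate (LiveBLAzer B/G) after 2 h at room temperature. CRE-bla HEK293T cells had received compound plus 0.25 uM (final) NKH477 for 3 h at 37 °C.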

[15] = target: Beta-2 adrenergic receptor (Homo sapiens) (UniProt P07550); assay: Adrenergic beta2 receptor (ADRB2) small molecule antagonists, cell-based qHTS assay (AID 1963592); also: series mostly up to about 92 µM; nearly all actives have a fitted effect of over 50% in size
Chain of Beta-2 adrenergic receptor (Homo sapiens) (P07550 whole entry, looked up): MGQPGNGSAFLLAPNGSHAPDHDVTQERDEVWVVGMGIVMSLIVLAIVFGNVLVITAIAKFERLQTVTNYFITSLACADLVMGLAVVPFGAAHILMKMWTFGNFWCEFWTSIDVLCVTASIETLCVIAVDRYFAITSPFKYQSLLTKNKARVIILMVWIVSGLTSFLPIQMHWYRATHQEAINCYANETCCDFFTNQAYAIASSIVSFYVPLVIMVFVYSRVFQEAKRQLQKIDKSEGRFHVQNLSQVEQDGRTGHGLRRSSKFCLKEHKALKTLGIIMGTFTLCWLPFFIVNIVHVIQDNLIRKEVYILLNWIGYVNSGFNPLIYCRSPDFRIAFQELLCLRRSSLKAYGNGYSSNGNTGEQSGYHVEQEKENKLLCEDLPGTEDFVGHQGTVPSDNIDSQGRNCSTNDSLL
Method in brief: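 Cells (CHO, stable ADRB2 overexpression) incubated 18-20hr at 37C; compounds added from DMSO; agonist mix (1nM isoproterenol, 100uM IBMX, 25uM Ro-20-1724) added; 0.5hr RT; d2-cAMP and anti-cAMP-cryptate added; 1hr RT; 665/615 nm read.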

[16] = target: D(2) dopamine receptor (Homo sapiens) (UniProt P14416); assay: Dopamine D2 receptor (DRD2) small molecule agonists, cell-based qHTS assay (AID 1963594); also: nearly all actives have a fitted effect of over 35% in size
Chain of D(2) dopamine receptor (Homo sapiens) (P14416 whole entry, looked up): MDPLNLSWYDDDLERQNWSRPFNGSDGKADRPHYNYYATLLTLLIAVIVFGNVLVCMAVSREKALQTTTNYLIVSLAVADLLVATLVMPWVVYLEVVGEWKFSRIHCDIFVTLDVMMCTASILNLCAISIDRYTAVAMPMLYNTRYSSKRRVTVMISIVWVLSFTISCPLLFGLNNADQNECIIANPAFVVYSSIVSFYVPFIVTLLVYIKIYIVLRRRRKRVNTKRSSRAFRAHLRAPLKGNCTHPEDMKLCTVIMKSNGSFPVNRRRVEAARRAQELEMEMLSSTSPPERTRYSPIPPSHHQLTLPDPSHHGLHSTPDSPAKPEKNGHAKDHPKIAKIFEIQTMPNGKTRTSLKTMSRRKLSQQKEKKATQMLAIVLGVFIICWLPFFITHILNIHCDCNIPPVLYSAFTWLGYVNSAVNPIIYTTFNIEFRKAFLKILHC
Method in brief: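 cAMP accumulation in DRD2-HEK293 cells measured by HTRF after 1 h detection; compounds added 10 min before NKH477 (200nM […]) forskolin-analogue stimulation, 30 min at room temperature, with Ro20-1724 present at 0.1 mM final.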

[17] = target: D(2) dopamine receptor (Homo sapiens) (UniProt P14416); assay: Dopamine D2 receptor (DRD2) small molecule antagonists, cell-based qHTS assay (AID 1963595; active = well fitted inhibition curve with a large enough effect in the signal ratio in the repeat runs, with a control signal flat; the % refers to the signal ratio)
Method in brief: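 HEK293 cells stably expressing DRD2, preincubated with 0.1 mM Ro20-1724 and compounds 10 min, were stimulated with 200 nM NKH477 plus 12 nM quinpirole for 30 min at room temperature; cAMP measured by HTRF (665/620 nm).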

[18] = target: Muscarinic acetylcholine receptor M1 (Homo sapiens) (UniProt P11229); assay: Cholinergic receptor muscarinic 1 (CHRM1) small molecule antagonists, cell-based qHTS assay (AID 1963588); also: nearly all actives have a fitted effect of over 40% in size
Method in brief: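 CHRM1-CHO calcium-flux assay, antagonist mode. Cells were seeded 18 h, dye-loaded 1 h at 37 C and given compound for 5 min at RT, then acetylcholine was added at 50nM. FDSS fluorescence was read 3 min; 15 concentrations, three runs.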

[19] = target: Beta-2 adrenergic receptor (Homo sapiens) (UniProt P07550); assay: Adrenergic beta2 receptor (ADRB2) small molecule agonists, cell-based qHTS assay (AID 1963593);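 also: CHO cells stably overexpressing human ADRB2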
Method in brief: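 CHO cells stably over-expressing ADRB2 were plated overnight at 37C, then dosed with compounds plus a stimulation mix containing 100uM IBMX and 25uM Ro-20-1724 for 0.5hr at room temperature. cAMP was measured by HTRF competition, 1hr.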

Measured: Potency

COC(=O)Nc1ccc(Cl)c(Cl)c1
not listed: [18] | [19]
inactive: all other assays above

C[Si](C)O[Si](C)C
inactive: all assays above

FC(F)(F)c1ccccc1
not listed: [15] | [19]
inactive: all other assays above

CCOC(=O)c1cc(=O)c2c(OCC(COc3cccc4oc(C(=O)OCC)cc(=O)c34)OC(=O)[C@@H](N)CCCCN)cccc2o1
not listed: [16]
inactive: all other assays above

Cc1ccc(C(C)c2ccc(C)c(C)c2)cc1C
inactive: all assays above

C[N+]1([O-])CCOCC1
not listed: [15]
inactive: all other assays above

C=CC(C)(CCC=C(C)C)OC=O (stereo not drawn)
not listed: [16] | [19]
inactive: all other assays above

CCCC(O)C(O)CO (stereo not drawn)
inactive: all assays above

CCCCCCCCSCC
inactive: all assays above

NC/C=C/C(=O)O
inactive: all assays above

O=C1OC(CN2CCOCC2)CN1/N=C/c1ccc([N+](=O)[O-])o1 (stereo not drawn)
inactive: all assays above

Nc1cc([N+](=O)[O-])ccc1Cl
not listed: [13]
inactive: all other assays above

NCCC(O)(P(=O)(O)O)P(=O)(O)O
not listed: [16]
inactive: all other assays above

CCCCCC/C=C/C(=O)OC
not listed: [19]
inactive: all other assays above

C[C@@H](O)[C@H]1C(=O)N2C(C(=O)O)=C([C@H]3CCCO3)S[C@H]12
not listed: [14] | [15] | [16]
inactive: all other assays above

COc1cc2c(Nc3ccc(Br)cc3F)ncnc2cc1OCC1CCN(C)CC1
not listed: [12] | [15] | [19]
inactive: all other assays above

CC(=O)N1C[C@H](O)C[C@H]1C(=O)O
not listed: [16] | [19]
inactive: all other assays above

C(/C=C/C=C/Nc1ccccc1)=Nc1ccccc1
inactive: all assays above

OCC1CCC(CO)CC1 (stereo not drawn)
not listed: [14]
inactive: all other assays above

CSc1ccc(C(=O)c2[nH]c(=O)[nH]c2C)cc1
not listed: [16]
inactive: all other assays above

CC(C#N)(CCC(=O)O)N=NC(C)(C#N)CCC(=O)O (stereo not drawn)
inactive: all assays above

C[Si]1(C)O[Si](C)(C)O[Si](C)(C)O[Si](C)(C)O[Si](C)(C)O1
not listed: [16] | [18] | [19]
inactive: all other assays above

CCCCCCCC(=O)[O-].CCCCCCCC(=O)[O-].[Zn+2]
inactive: all assays above
